The results in this text go back to PubChem BioAssay (NCATS).

Results filed as inconclusive are left out. Active and inactive are the calls of the source. Unless noted, the call rests on the fitted dose curve; in most records, active means well fitted curve in either direction with a large enough effect (not every such curve was filed as active); inconclusive means small, poorly fitted or top-dose-only effect, or another doubt; inactive means flat fitted curve, though single readings scatter.

Experiment [1] is described as follows: AP1 Signaling Pathway (AID 357).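 Further: ME-180 reporter cells stimulated with EGF at its EC50 level; on the % scale 0 is the no-effect control and ±100 the full control effect.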 A digest of the protocol:
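Titration-series screen for positive or negative modulators of EC50 EGF-induced signaling in ME-180 cells carrying an AP-1-driven beta-lactamase reporter. After 5 hours at 37 degrees Celsius, CCF4 460nm/530nm emission ratio gave %Activity; AC50 values derived.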

Experiment [2] has as its target Cytochrome P450 1A2 (Homo sapiens) (UniProt P05177). Description: p450-cyp1a2 (AID 410; calls by dose curve; further: potency means the concentration at half of the fitted maximal effect;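 on activity change, negative = inhibition: -100% = full effect of reference inhibitor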). In a few lines:
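Human CYP1A2 (20nM) demethylated Luciferin-ME at its Km (100uM) in 100mM KPO4. After 10 min compound preincubation, NADPH regeneration ran the reaction 60 min at room temperature. Luciferin was read by luminescence, normalized to 57 uM furafylline.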

Experiment [3] in a line: NFAT Signaling Pathway (AID 444).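 Further: carbachol stimulus at about its EC50 of 1 µM final; on the % scale 0 is the no-effect control and ±100 the full control effect.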 The conditions noted are these: Jurkat NFAT-bla M1, carbachol, beta-lactamase ratio, 5 h; at 17.2 µM (top of the series) unless noted. A digest of the protocol:
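Jurkat cells with NFAT-driven β-lactamase reporter and co-expressed M1 receptor, stimulated with carbachol (final 1 uM, ~EC50), compound titration, 5 h at 37 °C. CCF4 loaded 1 h at RT; 460/530 nm ratio gave %activity and AC50.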

The nature of experiment [4]: Stat Signaling Pathway (AID 446).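 Further: ME-180 cervical cancer cells given 40 pM IL-6 alongside compound; SIE-controlled beta-lactamase reporter measured as 460/530 nm FRET emission ratio; on the % scale 0 is the no-effect control and ±100 the full control effect.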 A digest of the protocol: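 ME-180 SIE-bla cells; overnight plating; cpd + IL-6 40 pM, 5 h, 37 C; LiveBLAzer 2.5 h RT; 460/530 nm emission ratio. Normalized to 300 pM IL-6 and 125 nM JAK inhibitor controls.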
The target of experiment [5] is Glucocorticoid receptor (Homo sapiens) (UniProt P04150). The experiment can be described thus: GR-EFC Redistribution (AID 451; calls by dose curve; further: potency means the concentration at half of the fitted maximal effect). The conditions noted are these: CHO-K1 GR-EFC translocation, beta-gal luminescence, 2 h. In a few lines:
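CHO-K1 cells expressing nuclear EA and GR-ED fragments of b-gal; compounds titrated up to 46 uM final, 2 h at 37 C. GR nuclear translocation read as complemented b-gal luminescence after 1 h RT detection.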

The target in experiment [6] is Mitogen-activated protein kinase 10 (Mus musculus) (UniProt Q61831). Description: JNK3 AlphaScreen Assay (AID 530).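 Further: kinase came from lysate of stimulated human HepG2 cells; signal reports phosphorylation of biotinylated GST-cJun 1-79 at Ser73 with 10 µM ATP; on the % scale 0 is the no-effect control and ±100 the full control effect.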 In a few lines:
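qHTS format: compounds tested as titrations against IL-1beta/TNF-alpha-activated HepG2 lysate JNK3 with biotin-GST-cJun substrate and 10 uM ATP at room temperature. Loss of anti-phospho-cJun AlphaScreen signal indicates inhibition.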

Experiment [7] has as its target 3',5'-cyclic-AMP phosphodiesterase 4B (Homo sapiens) (UniProt Q07343). Description: qHTS Assay for Inhibitors of PDE-IV (AID 607; active means well fitted activation curve with a large enough effect in the main read-out, with a control signal flat, not every such curve was filed as active; further: % of control where 0% means no effect). A digest of the protocol: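 ACTOne HEK293 cells carry a modified cAMP-gated CNG channel and express endogenous PDE4; plated 1000 cells/well, compounds up to 22.9 uM final. Membrane-potential dye fluorescence (ex 535/em 590) was read; parental cells received 10 uM forskolin + 100 uM RO 20-1724.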

Experiment [8] is described as follows: qHTS Assay for Lipid Storage Modulators (AID 1519; calls by dose curve). The note with it: Drosophila S3 cells, BODIPY lipid droplet/cell ratio, laser cytometry, cells loaded with oleic acid; for activity change, negative = inhibition: at 25.7 µM (top of the series). A digest of the protocol:
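Cells seeded at 5,000 per well were treated with compounds over a concentration series and loaded with oleic acid (400 uM, as added). Lipid droplet fluorescence (488 nm excitation, 500-530 nm channel) was read by laser-scanning cytometry and normalized to 20 uM Triacsin C.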

The target of experiment [9] is Glucocorticoid receptor (Homo sapiens) (UniProt P04150). Description: GR-GFP Redistribution (AID 450;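 active means compounds whose dose series gives a full or clear partial fitted curve of increased nuclear translocation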; further: potency means the concentration at half of the fitted maximal effect). The conditions noted are these: U2OS GR-GFP nuclear translocation, laser cytometry, 2 h.
In experiment [10] the target is Ubiquitin carboxyl-terminal hydrolase 1 (Homo sapiens) (UniProt O94782). Description: Inhibitors of USP1/UAF1: Pilot qHTS (AID 504865; active means well fitted curve in the direction sought with a large enough effect; an effect the other way counts as inactive or inconclusive;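 further: rhodamine fluorescence freed from ubiquitin-rhodamine substrate followed over time; top concentration of the series differs between compounds; on the % scale 0 is the no-effect control and ±100 the full control effect; nearly all actives have a fitted effect of over 35% in size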). A digest of the protocol:
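Enzyme-free wells gave the negative control, while test wells held 1nM USP1/UAF1 preincubated with compound for 15 min at room temperature. Ub-Rho at 150nM final started the reaction, and fluorescence at 480/540 nm was recorded kinetically.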
(qHTS replaces the single test concentration by a dilution series.)

The target in experiment [11] is Luciferin 4-monooxygenase (Photinus pyralis) (UniProt P08659). The experiment can be described thus: Biochemical firefly luciferase enzyme assay for NPC (AID 624030; active means well fitted curve in the direction sought with a large enough effect; an effect the other way counts as inactive or inconclusive;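 further: purified P. pyralis luciferase at 10 nM with luciferin and ATP substrate; 0% = DMSO and -100% = full luciferase inhibition by PTC124 control; nearly all actives have a fitted effect of over 70% in size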). A digest of the protocol:
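Purified P. pyralis luciferase at 10 nM in 50 mM Tris Acetate (final), luminescence read within 5 minutes of enzyme addition to compounds. Activity normalised to PTC124 versus DMSO; concentration-response curves classed by r2, magnitude and activity.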

The nature of experiment [12]: S16 Schwann cell viability assay (CellTiter-Glo assay) (AID 624031; active means well fitted curve in the direction sought with a large enough effect; an effect the other way counts as inactive or inconclusive;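 further: cellular ATP luminescence as a viability measure; plate controls were DMSO-treated cells for no effect and cell-free wells for full effect; nearly all actives have a fitted effect of over 70% in size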). A digest of the protocol:
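Native S16 rat Schwann cells, 500-750 cells/well in DMEM with 10% FBS, dosed with compound after overnight culture and incubated 24h at 37 degree Celsius/5% CO2. Viability by CellTiter-Glo luminescence; % activity normalized to no-cell wells and DMSO-treated cells.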
In general terms: In ATP-based viability assays light output follows the ATP content of the culture.

Experiment [13] is described as follows: qHTS profiling for inhibitors of Plasmodium falciparum proliferation (AID 504749; active means well fitted curve in the direction sought with a large enough effect; an effect the other way counts as inactive or inconclusive;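 further: 0% = DMSO vehicle and full inhibition = artemisinin control; nearly all actives have a fitted effect of over 60% in size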). The conditions noted are these: P. falciparum in erythrocytes, SYBR Green DNA, 72 h, at 12.8 µM (top of the series). In a few lines:
(§1)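 Readout was DNA-dye fluorescence from lysed cultures, ex 485/em 535 nm. Parasitized red cells had grown 72 h with compound; data scaled between 0.29 uM artemisinin and DMSO wells and corrected using vehicle-only plates.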

For the next experiment, the system named is C2A. The experiment is described as above. The conditions noted are these: P. falciparum in erythrocytes, SYBR Green DNA, 72 h; series mostly up to 12.8 µM. In a few lines:
as §1

In another experiment the test system is CP191. Described as above. The conditions noted are these: P. falciparum in erythrocytes, SYBR Green DNA, 72 h; series mostly up to 12.8 µM. In a few lines: as §1
The subject of a further experiment is CP256. Described as above. The note with it: P. falciparum in erythrocytes, SYBR Green DNA, 72 h; series mostly up to 12.8 µM. A digest of the protocol: as §1
In the next experiment the test system is CP262. The description is as above. The conditions noted are these: P. falciparum in erythrocytes, SYBR Green DNA, 72 h; series mostly up to 12.8 µM. In a few lines: as §1
The next experiment deals with CP268. The description is as above. The note with it: P. falciparum in erythrocytes, SYBR Green DNA, 72 h; series mostly up to 12.8 µM. A digest of the protocol: as §1
The test system of another experiment is JCK. Described as above. The note with it: P. falciparum in erythrocytes, SYBR Green DNA, 72 h; series mostly up to 12.8 µM. A digest of the protocol:
as §1

For another experiment, the system named is SC27B. The description is as above. The conditions noted are these: P. falciparum in erythrocytes, SYBR Green DNA, 72 h; series mostly up to 12.8 µM. A digest of the protocol: as §1
The mark [14] stands for this setting: measured here: cell count channel max response.
Setting [15] is: measured here: lipid channel max response.

3',5'-cyclic-AMP phosphodiesterase 4B (Homo sapiens), sequence (Q07343 whole entry, looked up): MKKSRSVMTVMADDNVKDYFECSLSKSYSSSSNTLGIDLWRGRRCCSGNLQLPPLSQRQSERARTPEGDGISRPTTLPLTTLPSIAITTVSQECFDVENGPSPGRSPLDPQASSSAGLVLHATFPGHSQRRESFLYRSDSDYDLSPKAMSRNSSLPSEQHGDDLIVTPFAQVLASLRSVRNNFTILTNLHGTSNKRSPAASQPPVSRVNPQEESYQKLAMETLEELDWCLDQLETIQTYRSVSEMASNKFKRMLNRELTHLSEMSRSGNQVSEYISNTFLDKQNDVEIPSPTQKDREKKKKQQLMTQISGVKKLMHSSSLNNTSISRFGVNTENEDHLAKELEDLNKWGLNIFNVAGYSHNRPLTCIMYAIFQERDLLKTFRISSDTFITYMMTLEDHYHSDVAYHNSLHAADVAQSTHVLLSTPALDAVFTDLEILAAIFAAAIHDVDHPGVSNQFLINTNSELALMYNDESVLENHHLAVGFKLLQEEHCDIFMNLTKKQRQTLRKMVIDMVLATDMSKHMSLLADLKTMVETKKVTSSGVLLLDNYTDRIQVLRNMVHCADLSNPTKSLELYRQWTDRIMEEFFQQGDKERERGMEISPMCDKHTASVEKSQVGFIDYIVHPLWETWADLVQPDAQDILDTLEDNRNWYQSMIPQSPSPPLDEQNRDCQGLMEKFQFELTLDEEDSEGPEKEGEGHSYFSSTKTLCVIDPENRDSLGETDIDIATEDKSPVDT
Ubiquitin carboxyl-terminal hydrolase 1 (Homo sapiens), sequence (O94782 whole entry, looked up): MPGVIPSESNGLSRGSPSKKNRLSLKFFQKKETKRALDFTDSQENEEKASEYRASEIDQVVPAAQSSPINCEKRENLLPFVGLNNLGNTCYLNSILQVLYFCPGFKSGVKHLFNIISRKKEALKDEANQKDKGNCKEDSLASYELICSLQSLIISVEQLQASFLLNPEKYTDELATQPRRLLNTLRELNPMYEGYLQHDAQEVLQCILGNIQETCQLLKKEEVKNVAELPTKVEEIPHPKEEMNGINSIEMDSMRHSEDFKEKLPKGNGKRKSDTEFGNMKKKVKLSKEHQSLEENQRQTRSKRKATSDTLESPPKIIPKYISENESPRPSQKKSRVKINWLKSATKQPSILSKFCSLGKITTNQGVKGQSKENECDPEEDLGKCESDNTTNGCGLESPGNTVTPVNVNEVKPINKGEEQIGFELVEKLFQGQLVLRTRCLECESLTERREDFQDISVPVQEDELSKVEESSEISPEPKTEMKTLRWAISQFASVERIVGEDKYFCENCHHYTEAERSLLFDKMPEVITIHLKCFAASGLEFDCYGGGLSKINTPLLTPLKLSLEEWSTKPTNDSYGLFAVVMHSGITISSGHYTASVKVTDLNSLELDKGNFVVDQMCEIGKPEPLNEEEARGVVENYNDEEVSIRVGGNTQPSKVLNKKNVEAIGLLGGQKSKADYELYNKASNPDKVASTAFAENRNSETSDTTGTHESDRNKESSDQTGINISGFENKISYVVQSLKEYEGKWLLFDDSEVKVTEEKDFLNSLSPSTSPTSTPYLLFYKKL
Glucocorticoid receptor (Homo sapiens), sequence (P04150 whole entry, looked up, the tested form may be a part): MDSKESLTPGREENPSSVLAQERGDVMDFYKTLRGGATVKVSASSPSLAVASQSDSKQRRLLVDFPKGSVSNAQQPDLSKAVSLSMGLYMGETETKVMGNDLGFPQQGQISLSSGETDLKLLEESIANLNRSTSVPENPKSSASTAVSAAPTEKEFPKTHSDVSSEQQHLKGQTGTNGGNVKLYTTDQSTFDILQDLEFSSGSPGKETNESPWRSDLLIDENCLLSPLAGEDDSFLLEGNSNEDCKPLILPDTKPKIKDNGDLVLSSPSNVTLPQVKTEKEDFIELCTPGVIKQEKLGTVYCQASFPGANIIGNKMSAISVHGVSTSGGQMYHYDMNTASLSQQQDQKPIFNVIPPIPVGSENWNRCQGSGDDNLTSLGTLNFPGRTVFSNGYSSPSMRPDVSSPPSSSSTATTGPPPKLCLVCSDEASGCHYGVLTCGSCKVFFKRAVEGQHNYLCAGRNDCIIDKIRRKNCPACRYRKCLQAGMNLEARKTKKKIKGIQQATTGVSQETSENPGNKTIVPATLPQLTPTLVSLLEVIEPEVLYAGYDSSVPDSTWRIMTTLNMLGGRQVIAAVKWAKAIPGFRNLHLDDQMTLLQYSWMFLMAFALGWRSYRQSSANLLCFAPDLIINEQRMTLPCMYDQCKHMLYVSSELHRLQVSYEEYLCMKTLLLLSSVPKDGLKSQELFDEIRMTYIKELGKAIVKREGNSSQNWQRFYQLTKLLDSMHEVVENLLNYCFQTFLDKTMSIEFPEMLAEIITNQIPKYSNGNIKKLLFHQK
Cytochrome P450 1A2 (Homo sapiens), sequence (P05177 whole entry, looked up): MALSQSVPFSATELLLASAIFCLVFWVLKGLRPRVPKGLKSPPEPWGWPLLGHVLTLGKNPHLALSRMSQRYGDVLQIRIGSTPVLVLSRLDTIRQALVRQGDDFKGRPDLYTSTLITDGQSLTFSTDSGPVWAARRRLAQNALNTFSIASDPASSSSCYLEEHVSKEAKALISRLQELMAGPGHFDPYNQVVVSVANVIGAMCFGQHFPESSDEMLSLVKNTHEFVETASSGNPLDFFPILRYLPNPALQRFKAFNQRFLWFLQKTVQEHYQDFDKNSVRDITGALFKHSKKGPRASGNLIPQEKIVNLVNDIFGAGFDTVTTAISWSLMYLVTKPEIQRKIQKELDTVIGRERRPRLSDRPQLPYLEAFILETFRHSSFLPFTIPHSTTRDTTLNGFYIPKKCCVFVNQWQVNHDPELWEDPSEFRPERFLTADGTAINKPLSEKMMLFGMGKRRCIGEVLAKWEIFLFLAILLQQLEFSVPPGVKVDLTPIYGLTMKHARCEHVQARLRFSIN
Luciferin 4-monooxygenase (Photinus pyralis), sequence (P08659 whole entry, looked up): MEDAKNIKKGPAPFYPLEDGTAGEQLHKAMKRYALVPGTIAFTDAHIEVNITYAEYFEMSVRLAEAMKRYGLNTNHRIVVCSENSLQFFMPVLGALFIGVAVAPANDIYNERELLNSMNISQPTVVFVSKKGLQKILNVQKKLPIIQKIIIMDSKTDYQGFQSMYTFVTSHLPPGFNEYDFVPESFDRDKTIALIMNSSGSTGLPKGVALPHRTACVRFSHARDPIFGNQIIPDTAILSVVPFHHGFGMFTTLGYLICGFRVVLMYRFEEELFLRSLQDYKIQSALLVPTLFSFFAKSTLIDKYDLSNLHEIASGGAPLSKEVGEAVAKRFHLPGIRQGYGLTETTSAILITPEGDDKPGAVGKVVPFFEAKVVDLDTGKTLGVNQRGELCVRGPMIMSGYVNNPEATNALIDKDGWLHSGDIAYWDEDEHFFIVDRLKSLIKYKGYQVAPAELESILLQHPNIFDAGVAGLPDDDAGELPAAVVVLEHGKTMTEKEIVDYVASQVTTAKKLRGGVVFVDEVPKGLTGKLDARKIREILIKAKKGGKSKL

As to `CC(=O)CC(=O)[C@@]1(O)CC[C@@H]2[C@@H]3C=C(C)C4=CC(=O)CC[C@@H]4[C@H]3CC[C@]21C`, the outcome in experiment [1], in experiment [4] and in [7] was inactive. The Potency entry in [2] and in experiment [6] was “inactive” each time. Further, the activity change, negative = inhibition in experiment [3] was -13.4% (inactive); in experiment [8], -4.61% (inactive). For the same compound, in experiment [5], the Potency is > 20.6 µM (inactive). For the same compound, the max response was -16.2% in [8] (setting [14]) and -21% in experiment [8] (setting [15]).
As for `CO/N=C(\C(=O)N[C@@H]1C(=O)N2C(C(=O)O)=C(COC(N)=O)CS[C@@H]12)c1ccco1`, the outcome in experiment [1], in [4] and in [7] was inactive. The Potency result in [2], in [6] and in experiment [10] was “inactive” throughout. The activity change, negative = inhibition in experiment [3] is 6.11% (inactive); in [8], 1.43% (inactive). In addition, the Potency in [9] and in experiment [5] was > 20.6 µM (inactive) throughout. The max response in experiment [8] (setting [14]) is -5.14%; in experiment [8] (setting [15]), -2.21%.
Take `CC(=O)N[C@@H](CC(=O)O)C(=O)O`: the outcome in experiment [1], in experiment [4] and in experiment [7] was inactive. Besides, the Potency result in experiment [2], in experiment [6] and in experiment [10] was “inactive” throughout. Also, the activity change, negative = inhibition in experiment [3] is -10.7% (inactive); in experiment [8], -1.04% (inactive). Besides, the Potency in [9] and in experiment [5] was > 20.6 µM (inactive) throughout. The max response in experiment [8] (setting [14]) was -3.12%; in [8] (setting [15]), -4.28%.
On to `Cn1c(-c2ccc3c(c2)OCO3)cc(=O)c2ccccc21`, for which the compound was called inactive in experiment [1] and in experiment [4]. In addition, the results for the Potency in [2] and in experiment [5] were 5.01 µM (active) and > 20.6 µM (inactive), respectively. Further, the activity change, negative = inhibition in [3] is -10.6% (inactive); in [8], 2.22% (inactive). Moreover, the Potency entry in experiment [6] and in experiment [10] was “inactive” each time. The values for the max response in [8] (setting [14]) and in [8] (setting [15]) were -4.86% and -2.71%, respectively.
Turning to `CC(=O)[C@@]1(O)CC[C@H]2[C@H]3C[C@@H](C)C4=CC(=O)C=C[C@]4(C)[C@@]3(F)[C@@H](O)C[C@]21C`, the compound was called inactive in experiment [1], in [4], in experiment [7] and in experiment [12]. Besides, the Potency entry (in experiment [2]; in [6]; in [10]; in [11]; with C2A; with CP191) was “inactive” in each case. Further, the Potency entry with CP256, in the experiment with CP262, in the experiment with CP268, in the experiment with JCK and with SC27B was “inactive” each time. For the same compound, the activity change, negative = inhibition was 5.97% (inactive) in experiment [3] and -6.74% (inactive) in [8]. The Potency in experiment [5] was 0.00821 µM (active). Moreover, the max response was -14.1% in [8] (setting [14]) and -19.8% in experiment [8] (setting [15]). The activity, negative = inhibition in [13] (parasite line A) is -2.85% (inactive); in experiment [13] (parasite line B) it was -0.507% (inactive).
On to `O=C(/C=C\c1ccc(O)c(O)c1)O[C@@H]1C[C@](O)(C(=O)O)C[C@@H](O)[C@@H]1O`, for which the result in experiment [1], in [4] and in experiment [7] was inactive. For the same compound, the Potency entry in experiment [2], in [6] and in experiment [10] was “inactive” each time. The activity change, negative = inhibition in experiment [3] was -0.271% (inactive); in experiment [8] it was 2.29% (inactive). Further, the Potency in experiment [9] and in experiment [5] was > 20.6 µM (inactive) in each case. Besides, the results for the max response in experiment [8] (setting [14]) and in experiment [8] (setting [15]) were 1.17% and 3.23%, respectively.
`Cc1onc(-c2c(Cl)cccc2Cl)c1C(=O)N[C@H]1C(=O)N2[C@H]1SC(C)(C)[C@H]2C(=O)O`: the result in experiment [1], in [4] and in experiment [7] was inactive. Also, the Potency result in [2], in experiment [6] and in experiment [10] was “inactive” each time. Further, the figures for the activity change, negative = inhibition in experiment [3] and in experiment [8] were -5.49% (inactive) and -2.5% (inactive), respectively. The Potency in [9] and in experiment [5] was > 20.6 µM (inactive) in each case. For the same compound, the max response is -2.7% in experiment [8] (setting [14]) and -4.28% in experiment [8] (setting [15]).
